Read-out in experiment [1]: Cytochrome P450 2C19 (Homo sapiens) (UniProt P33261)
Put plainly: CLD_CYP2C19_6hr: CellzDirect (CLD) Gene Expression Assay for xenobiotic metabolism (CYP2C19) at 6 hours (AID 2283678). The method in brief: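 CYP2C19 transcript induction was quantified by quantitative nuclease protection assay with chemiluminescent read-out, 6 h after dosing. Cells were primary human hepatocytes from two donor preparations, given fresh dosing solutions daily in 0.2% DMSO vehicle. Activity was relative to DMSO.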

Experiment [2] is described as follows: CCTE_Padilla_ZF_144hpf_TERATOSCORE: (Legacy) CCTE's 144 Hour Post-fertilization zebrafish Assay Teratoscore, Padilla Lab (AID 2283679; active means hit-call score of the fitted dose curve at least 0.9, where 1 is the maximum; inactive means score below 0.9;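 on AC50: zebrafish embryos with chorions exposed by immersion from 6-8 hpf to 5 dpf with daily renewal; teratogenicity score from eye scoring of death hatching and malformations at 144 hpf; higher score means more developmental defects relative to DMSO baseline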). The method, boiled down: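 Larvae scored by eye at 144 hpf for death, hatching and malformations after a day in clean Hanks'. Before that, daily-renewed exposure at 80 uM (0.4% DMSO, 26C) from roughly 6-8 hpf through 5 dpf, 4 embryos per chemical.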

Read-out in experiment [3]: HMG-CoA synthase (HMGCS2), HMGCS2 (gene 3158)
Put plainly: CLD_HMGCS2_6hr: CellzDirect (CLD) Gene Expression Assay for HMG-CoA synthase (HMGCS2) at 6 hours (AID 2283682).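 Further: actives raise HMGCS2 transcript above the 0.2% DMSO vehicle baseline.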 The method, boiled down:
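HMGCS2 transcript induction read by quantitative nuclease protection with chemiluminescence, 6 h after dosing of primary human hepatocytes. Baseline was 0.2% DMSO vehicle; phase-contrast morphology gave a yes/no cytotoxicity annotation.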

Read-out in experiment [4]: Cytochrome P450 2B6 (Homo sapiens) (UniProt P20813)
Kind of experiment: CLD_CYP2B6_24hr: CellzDirect (CLD) Gene Expression Assay for xenobiotic metabolism (CYP2B6) at 24 hours (AID 2283686). The method, boiled down:
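qNPA chemiluminescent measurement of mRNA at 24 hours in human primary hepatocyte cultures from two donor preparations, with daily fresh dosing and 0.2% DMSO vehicle as baseline. Morphology-based cytotoxicity flagged yes/no.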

Read-out in experiment [5]: Cytochrome P450 2C9 (Homo sapiens) (UniProt P11712)
Kind of experiment: CLD_CYP2C9_24hr: CellzDirect (CLD) Gene Expression Assay for xenobiotic metabolism (CYP2C9) at 24 hours (AID 2283688). The method, boiled down:
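Induction of CYP2C9 mRNA was quantified by quantitative nuclease protection assay (chemiluminescence), gain of signal versus 0.2% DMSO vehicle, 24 h after dosing. Human primary hepatocytes (two donors) received fresh chemical daily at multiple concentrations; morphology-based cytotoxicity flagged yes/no.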

Read-out in experiment [6]: Cytochrome P450 3A4 (Homo sapiens) (UniProt P08684)
Kind of experiment: CLD_CYP3A4_24hr: CellzDirect (CLD) Gene Expression Assay for xenobiotic metabolism (CYP3A4) at 24 hours (AID 2283689). The method in brief: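 CYP3A4 mRNA induction read by quantitative nuclease protection (chemiluminescence) 24 hr after dosing. Cultured human hepatocytes (two donor preparations) treated daily, vehicle 0.2% DMSO; phase-contrast morphology annotates cytotoxicity.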

Read-out in experiment [7]: sulfotransferase (SULT2A), SULT2A1 (gene 6822)
Kind of experiment: CLD_SULT2A_24hr: CellzDirect (CLD) Gene Expression Assay for sulfotransferase (SULT2A) at 24 hours (AID 2283694). The method in brief: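 mRNA is measured by qNPA: probe hybridisation, S1 nuclease digestion, chemiluminescence, in lysates from human primary hepatocytes harvested 24 h after daily dosing. Vehicle was 0.2% DMSO. Phase-contrast microscopy flagged cytotoxicity (yes/no).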

Read-out in experiment [8]: ABC Transporter (ABCB1), ABCB1 (gene 5243)
Put plainly: CLD_ABCB1_48hr: CellzDirect (CLD) Gene Expression Assay for ABC Transporter (ABCB1) at 48 hours (AID 2283695).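 On AC50: potency for induction meaning increase of mRNA over DMSO vehicle.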 The method in brief: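 ABCB1 mRNA was measured by quantitative nuclease protection assay (chemiluminescence) 48 h after dosing. Human hepatocyte cultures from two separate donors received fresh dosing solutions daily for two days, with 0.2% DMSO as vehicle. Positive-direction fit against DMSO.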

Read-out in experiment [9]: glucuronosyltransferase (UGT1A1), UGT1A1 (gene 54658)
Kind of experiment: CLD_UGT1A1_24hr: CellzDirect (CLD) Gene Expression Assay for glucuronosyltransferase (UGT1A1) at 24 hours (AID 2283696). The method in brief: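 UGT1A1 transcript induction was measured by quantitative nuclease protection assay (chemiluminescence) in human hepatocyte cultures 24 h after daily fresh dosing, with 0.2% DMSO as vehicle and baseline.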

Read-out in experiment [10]: Cytochrome P450 3A4 (Homo sapiens) (UniProt P08684)
Kind of experiment: CLD_CYP3A4_48hr: CellzDirect (CLD) Gene Expression Assay for xenobiotic metabolism (CYP3A4) at 48 hours (AID 2283698). The method in brief:
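CYP3A4 induction read by qNPA chemiluminescence after 48 h, with fresh dosing solutions on consecutive days, in cultured human hepatocytes (two donors). Vehicle 0.2% DMSO as baseline; microscopy-based cytotoxicity annotated yes/no alongside data.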

Read-out in experiment [11]: Cytochrome P450 2B6 (Homo sapiens) (UniProt P20813)
Kind of experiment: CLD_CYP2B6_48hr: CellzDirect (CLD) Gene Expression Assay for xenobiotic metabolism (CYP2B6) at 48 hours (AID 2283699).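 Further: actives raise transcript level above DMSO so potency reflects induction.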 The method, boiled down: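 CYP2B6 transcript induction, read by quantitative nuclease protection (S1 digestion, chemiluminescent detection) 48 h after dosing, is fitted upward against 0.2% DMSO. Cultured human liver primary cells, two donor preparations, received fresh chemical daily over multiple concentrations.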

Read-out in experiment [12]: Cytochrome P450 2C19 (Homo sapiens) (UniProt P33261)
Put plainly: CLD_CYP2C19_48hr: CellzDirect (CLD) Gene Expression Assay for xenobiotic metabolism (CYP2C19) at 48 hours (AID 2283700).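 Further: fitted upward so actives raise CYP2C19 mRNA above the 0.2% DMSO vehicle.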 The method in brief: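 CYP2C19 mRNA induction read by chemiluminescent quantitative nuclease protection assay after 48 h, with fresh compound added daily for two days to cultured human liver hepatocytes. Activity fitted upward against 0.2% DMSO vehicle.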

Read-out in experiment [13]: alkyl and aryl transferase (GSTA2), GSTA2 (gene 2939)
Kind of experiment: CLD_GSTA2_24hr: CellzDirect (CLD) Gene Expression Assay for alkyl and aryl transferase (GSTA2) at 24 hours (AID 2283693). The method in brief: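 GSTA2 transcript levels were quantified by quantitative nuclease protection assay in primary human hepatocytes 24 h after daily dosing with fresh solutions at multiple concentrations; 0.2% DMSO vehicle as baseline, cytotoxicity flagged morphologically.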

Read-out in experiment [14]: xenobiotic metabolism (CYP1A2), CYP1A2 (gene 1544)
Put plainly: CLD_CYP1A2_24hr: CellzDirect (CLD) Gene Expression Assay for xenobiotic metabolism (CYP1A2) at 24 hours (AID 2283683). The method in brief:
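CYP1A2 mRNA induction measured by quantitative nuclease protection (chemiluminescent) in human primary hepatocytes 24 h after multi-concentration chemical dosing with daily fresh solutions. DMSO (0.2%) baseline; positive-direction fitting; morphology-based cytotoxicity noted.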

Read-out in experiment [15]: Broad substrate specificity ATP-binding cassette transporter ABCG2 (Homo sapiens) (UniProt Q9UNQ0)
Put plainly: CLD_ABCG2_24hr: CellzDirect (CLD) Gene Expression Assay for ABC Transporter (ABCG2) at 24 hours (AID 2283685). The method, boiled down:
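ABCG2 mRNA induction, read as gain of chemiluminescent signal over 0.2% DMSO, was measured by quantitative nuclease protection at 24 h. Cultured human liver hepatocytes were given fresh dosing solutions of test chemicals at several concentrations each day.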

Read-out in experiment [16]: ABC Transporter (ABCB1), ABCB1 (gene 5243)
Put plainly: CLD_ABCB1_24hr: CellzDirect (CLD) Gene Expression Assay for ABC Transporter (ABCB1) at 24 hours (AID 2283684). The method in brief: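 ABCB1 mRNA induction versus 0.2% DMSO vehicle was read by qNPA chemiluminescence at 24 h. Cultured human hepatocytes from two donor preparations received daily fresh dosing, and phase-contrast cytotoxicity calls were annotated alongside the data.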

Read-out in experiment [17]: Cytochrome P450 3A4 (Homo sapiens) (UniProt P08684)
Kind of experiment: CLD_CYP3A4_6hr: CellzDirect (CLD) Gene Expression Assay for xenobiotic metabolism (CYP3A4) at 6 hours (AID 2283680). The method, boiled down:
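CYP3A4 mRNA induction, 6 h after dosing of cultured primary human hepatocytes from two donors, read by quantitative nuclease protection (qNPA, chemiluminescence). Vehicle 0.2% DMSO as baseline; morphology-based cytotoxicity annotated yes/no.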

Read-out in experiment [18]: Cytochrome P450 2C19 (Homo sapiens) (UniProt P33261)
Kind of experiment: CLD_CYP2C19_24hr: CellzDirect (CLD) Gene Expression Assay for xenobiotic metabolism (CYP2C19) at 24 hours (AID 2283687).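 Further: activity means mRNA induction above DMSO vehicle baseline.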 The method, boiled down:
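CYP2C19 mRNA was quantified by qNPA chemiluminescence after 24 h of daily dosing of cultured human primary hepatocytes from two donors; vehicle was 0.2% DMSO, and increases over DMSO baseline were fitted.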

The record followed here is PubChem BioAssay (EPA / NIEHS).

The term AC50 denotes the midpoint of the concentration-response curve, whichever way the signal moves.

Molecules are shown by their SMILES. Records with an inconclusive call do not appear. Active and inactive are the calls of the source. How the source made its calls, unless noted: active means hit-call score of the fitted dose curve at least 0.9, where 1 is the maximum; inconclusive means response in the unintended direction; inactive means score below 0.9.

Sequence of Cytochrome P450 3A4 (Homo sapiens) (P08684 whole entry, looked up): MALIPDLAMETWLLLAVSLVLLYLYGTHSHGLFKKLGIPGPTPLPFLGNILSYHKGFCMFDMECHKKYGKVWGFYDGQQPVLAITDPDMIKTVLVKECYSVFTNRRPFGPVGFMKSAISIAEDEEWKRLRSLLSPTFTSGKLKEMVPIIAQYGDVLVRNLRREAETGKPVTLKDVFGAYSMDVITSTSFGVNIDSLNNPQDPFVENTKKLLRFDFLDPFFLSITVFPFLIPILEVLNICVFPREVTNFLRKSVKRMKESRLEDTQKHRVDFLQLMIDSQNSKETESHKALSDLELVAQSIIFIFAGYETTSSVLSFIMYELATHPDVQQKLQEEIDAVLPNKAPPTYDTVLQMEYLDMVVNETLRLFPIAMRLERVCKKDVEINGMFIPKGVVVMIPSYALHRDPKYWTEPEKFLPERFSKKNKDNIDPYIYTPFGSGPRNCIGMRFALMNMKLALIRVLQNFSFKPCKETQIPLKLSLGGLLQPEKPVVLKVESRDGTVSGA
Sequence of Cytochrome P450 2C19 (Homo sapiens) (P33261 whole entry, looked up): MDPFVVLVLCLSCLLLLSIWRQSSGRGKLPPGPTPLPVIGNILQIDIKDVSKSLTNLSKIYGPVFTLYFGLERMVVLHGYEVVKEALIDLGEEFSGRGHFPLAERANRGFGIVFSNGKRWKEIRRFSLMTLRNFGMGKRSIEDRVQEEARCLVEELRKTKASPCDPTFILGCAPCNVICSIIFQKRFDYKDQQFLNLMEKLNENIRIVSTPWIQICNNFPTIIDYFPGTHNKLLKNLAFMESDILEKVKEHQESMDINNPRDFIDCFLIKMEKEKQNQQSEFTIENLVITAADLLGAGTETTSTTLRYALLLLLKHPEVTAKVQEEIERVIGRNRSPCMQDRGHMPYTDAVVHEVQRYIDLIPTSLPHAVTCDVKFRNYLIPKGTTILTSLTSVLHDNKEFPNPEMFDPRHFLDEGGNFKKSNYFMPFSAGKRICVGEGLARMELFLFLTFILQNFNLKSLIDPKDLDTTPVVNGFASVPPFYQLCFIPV
Sequence of Broad substrate specificity ATP-binding cassette transporter ABCG2 (Homo sapiens) (Q9UNQ0 whole entry, looked up): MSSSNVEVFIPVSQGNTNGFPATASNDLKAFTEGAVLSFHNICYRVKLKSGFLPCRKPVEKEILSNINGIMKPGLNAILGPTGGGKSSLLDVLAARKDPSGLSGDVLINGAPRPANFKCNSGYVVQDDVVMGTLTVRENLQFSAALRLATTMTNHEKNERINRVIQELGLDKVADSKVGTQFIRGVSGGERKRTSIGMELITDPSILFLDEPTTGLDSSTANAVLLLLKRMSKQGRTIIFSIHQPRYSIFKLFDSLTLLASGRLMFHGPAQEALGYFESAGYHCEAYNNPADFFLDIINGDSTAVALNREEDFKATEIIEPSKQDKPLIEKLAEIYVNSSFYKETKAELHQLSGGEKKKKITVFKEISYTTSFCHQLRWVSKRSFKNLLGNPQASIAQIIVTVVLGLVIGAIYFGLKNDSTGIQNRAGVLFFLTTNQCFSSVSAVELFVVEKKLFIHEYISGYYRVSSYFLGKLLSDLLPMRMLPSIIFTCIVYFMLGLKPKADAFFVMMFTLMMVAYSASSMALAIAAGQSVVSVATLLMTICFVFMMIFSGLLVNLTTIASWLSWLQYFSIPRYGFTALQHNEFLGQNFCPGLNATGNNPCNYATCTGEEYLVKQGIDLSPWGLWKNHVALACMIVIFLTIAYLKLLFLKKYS

`CCCOc1nn(C(=O)NS(=O)(=O)c2ccccc2C(=O)OC)c(=O)n1C`: the outcome in experiment [1], in [2], in [3], in [4], in experiment [5] and in [7] was inactive. For the same compound, the result in experiment [8], in [9], in [11] and in experiment [12] was inactive. The AC50 in experiment [6] was 9.43 µM (active); in experiment [10], 36.4 µM (active).
Turning to `CCCCN(CC)c1c([N+](=O)[O-])cc(C(F)(F)F)cc1[N+](=O)[O-]`, the AC50 was 5.08 µM (active) in [2]; 7.3 µM (active) in [4]; 6.35 µM (active) in experiment [6]; 9.11 µM (active) in experiment [9]; 6.48 µM (active) in experiment [10]. Also, the call in experiment [5] and in experiment [13] was inactive.
For `CCOP(=S)(Oc1cnc(C(C)(C)C)nc1)OC(C)C` (centres undefined), the AC50 was 16.8 µM (active) in experiment [2]; 6.43 µM (active) in experiment [14]; 2.05 µM (active) in [4]; 0.464 µM (active) in experiment [6]; 4.38 µM (active) in experiment [8]; 3.14 µM (active) in experiment [9]. In addition, the AC50 in experiment [10] was 0.383 µM (active); in [11], 0.427 µM (active). For the same compound, the outcome in [15] and in experiment [5] was inactive.
Take `CN(C)NC(=O)CCC(=O)O`: the compound was called inactive in experiment [2], in experiment [3], in experiment [14], in experiment [16], in experiment [15] and in experiment [4]. The compound was classed as inactive in experiment [6], in experiment [9], in experiment [10] and in experiment [12].
Consider `CCCSP(=O)(OCC)Oc1ccc(Br)cc1Cl` (centres undefined), for which the concentration at half-maximal activity (AC50) in [2] was 8.79 µM (active); in experiment [4] it was 6.22 µM (active); in experiment [6] it was 20 µM (active); in experiment [9], 20 µM (active); in [10] it was 7.57 µM (active). In addition, the compound was classed as inactive in experiment [16], in [15] and in experiment [5].
In the case of `CSC1=N[C@@](C)(c2ccccc2)C(=O)N1Nc1ccccc1`, the AC50 in experiment [2] is 3.03 µM (active); in experiment [11], 1.16 µM (active). The call in [17], in [3], in [15], in experiment [4], in experiment [5] and in experiment [6] was inactive. For the same compound, the outcome in [9] and in experiment [10] was inactive.
`CNC(=O)Oc1cccc2c1OC(C)(C)O2`: the AC50 in experiment [2] is 50.1 µM (active); in experiment [14], 20 µM (active); in experiment [4], 20 µM (active); in experiment [6] it was 20 µM (active). Besides, the call in experiment [3], in experiment [18], in [5], in [9] and in experiment [12] was inactive.
Consider `COP(=O)(OC)SCn1c(=O)oc2cc(Cl)cnc21`, for which, in experiment [2], the AC50 is 51.1 µM (active). For the same compound, the result in experiment [14], in [15], in experiment [6], in [7], in [8] and in experiment [9] was inactive. In experiment [10], the call was inactive.
